Only some compounds are listed: those with a hit (about 1.3% of all), similar ones and a draw of the others.
TCR activator: Activators of T cell receptors: qHTS campaign; primary human leukocytes, anti-CD3, IL-2 HTRF, 48 h; 330,000 tested, under 10 active; Potency, µM (doses to about 9.22 µM), usual class: activators
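48 hr co-incubation of compounds, a-CD3 beads and primary human leukocytes; IL-2 quantified homogeneously by HTRF with anti-IL-2 K and d2 conjugates.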
PTHR1 agonist: qHTS for PTHR1 Agonists: Primary Screen; Parathyroid hormone/parathyroid hormone-related peptide receptor (Homo sapiens), Q03431; HEK293 GP2 PTHR1 cells, GloSensor cAMP luminescence, 1 h; Potency, µM (doses to about 115 µM), actives largely listed as activators; hit rate 0.075% among 410,000; further: nearly all actives have a fitted effect of over 55% in size
Target sequence (Q03431 whole entry, looked up): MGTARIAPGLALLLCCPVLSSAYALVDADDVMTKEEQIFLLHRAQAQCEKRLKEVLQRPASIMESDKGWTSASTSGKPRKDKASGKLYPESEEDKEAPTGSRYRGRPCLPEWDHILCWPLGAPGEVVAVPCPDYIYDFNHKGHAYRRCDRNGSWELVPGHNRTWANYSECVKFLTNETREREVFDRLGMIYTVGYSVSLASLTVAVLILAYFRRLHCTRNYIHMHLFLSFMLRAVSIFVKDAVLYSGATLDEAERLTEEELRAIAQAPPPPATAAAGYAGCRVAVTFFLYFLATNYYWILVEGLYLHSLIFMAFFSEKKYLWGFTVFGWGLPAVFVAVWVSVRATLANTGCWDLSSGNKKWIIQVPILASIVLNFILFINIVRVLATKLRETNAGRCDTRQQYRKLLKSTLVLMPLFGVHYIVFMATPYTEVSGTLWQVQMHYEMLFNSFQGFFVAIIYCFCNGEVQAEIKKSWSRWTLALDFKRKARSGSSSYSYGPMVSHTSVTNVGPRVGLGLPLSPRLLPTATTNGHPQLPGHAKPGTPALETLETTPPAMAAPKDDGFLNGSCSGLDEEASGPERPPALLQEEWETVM
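HEK-293-derived GP2 cells expressing PTHR1 and a GloSensor cAMP reporter, 3,000/well, plated overnight, given luciferin plus IBMX (each 0.5 mM as added) for 1 h at 37 °C, then compound for 1 h at 37 °C. Luminescence was read after 15 min at room temperature.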
BRCA1 expr up: qHTS Assay to Identify Small Molecule Activators of BRCA1 Expression. MCF7-BRCA1-FFLuc reporter, luminescence, 48 h; response scale: scaled: vehicle 0%, 10 µM genistein 100%. hit rate 1.1% among 380,000. AID 624202, 2012. Potency, µM (highest dose often 46.1 µM), hits mostly activators; further: nearly all actives have a fitted effect of over 80% in size
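Luminescence from a BRCA1-driven firefly luciferase in MCF7 cells was the read-out, taken 15 min after substrate addition following 48 h compound exposure at 37 °C. Data were normalized to a 10 microM genistein control and DMSO vehicle.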
IL-2 act: qHTS of IL-2 Activators. IL-2 activation reporter assay, cell-based qHTS; stimulated with anti-CD3/CD4/CD28 beads; in transgenic mouse T cells. activation, % (series mostly up to about 46 µM). hit rate 0.065% among 360,000. AID 652025, 2013; in the data active means activation above about 50%; inconclusive means mostly about 30% to 49%
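Unstimulated transgenic mouse T cells, 750 per well, received compound and, after 60 minutes, anti-CD3/anti-CD4 bead plus anti-CD28 stimulation. EGFP and DsRed were quantified after 18 hours.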
BCR signal inh: qHTS Assay to Find Inhibitors of Chronic Active B-Cell Receptor Signaling | Potency, µM (doses to about 46.1 µM), actives largely listed as inhibitors | AID 493014, 2011 | ABC-DLBCL IkBa-CBG/CBR reporter, luminescence ratio, 4 h | hit rate 0.05% among 340,000; active means well fitted inhibition curve with a large enough effect in the signal ratio, with a control signal flat, not every such curve was filed as active; inconclusive means small, poorly fitted or top-dose-only effect, or effect the other way, or a change in a side signal; the % refers to the signal ratio
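TMD8 ABC-DLBCL cells carrying doxycycline-inducible green luciferase fused to IkappaBalpha plus unfused red luciferase were exposed to compounds (up to 46 uM) for 4 hrs at 37C. Activity came from the overlap-corrected green/red luminescence ratio.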
Mito fusion yeast: qHTS Assay for Small Molecule Inhibitors of Mitochondrial Division or Activators of Mitochondrial Fusion | hit rate 0.23% among 320,000 | Potency, µM (series often up to 46.1 µM), actives largely listed as activators | S. cerevisiae fusion-defective mutant growth rescue, CellTiterGlo 48 h; further: nearly all actives have a fitted effect of over 45% in size
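Growth-rescue viability read-out: after 48 h at the non-permissive 37C in glycerol/ethanol YPEG, yeast mitochondrial fusion mutants are measured by CellTiterGlo luminescence; compounds (23 nl pinned per well) restoring growth score as division inhibitors or fusion activators.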
A number is an active result; i = inactive; ? = inconclusive; nt = no result given. Unless noted, the call rests on the fitted dose curve; in most records, active means well fitted curve in the direction sought with a large enough effect; inconclusive means small, poorly fitted or top-dose-only effect, or another doubt; inactive means no such curve, though single readings can be large; an effect the other way counts as inactive or inconclusive.

SMILES	TCR activator	PTHR1 agonist	BRCA1 expr up	IL-2 act	BCR signal inh	Mito fusion yeast
CCOc1cccc(-c2csc(C3COc4ccccc4O3)n2)c1 (stereo not drawn)	i	i	5.01µM	i	i	i
O=C(Nc1ccc(-c2nc3cccnc3s2)cc1)c1cccnc1Cl	i	i	?	i	i	i
O=C(Nc1ccc(Br)cc1)c1ccccc1Br	i	i	1.1µM	i	i	i
CN(c1ccccc1)c1nc2ccsc2c(=O)s1	i	i	10µM	i	i	i
OC(Cc1ccc2ccccc2n1)c1ccccc1 (stereo not drawn)	nt	nt	i	nt	nt	nt
O=C1CC2C(CCC23OCCO3)c2ccc3ccccc3c21 (stereo not drawn)	i	i	10µM	i	nt	nt
Cc1oc2cc3c(C(=O)N4CCCCC4)c(C)oc3cc2c1C(=O)N1CCCCC1	i	i	3.16µM	i	?	i
Nc1ccc(-c2nnn(Cc3ccccc3F)n2)cc1	nt	i	11.2µM	i	?	i
COc1ccc(C(O)c2ncc(-c3ccccc3Cl)[nH]2)cc1F (stereo not drawn)	nt	i	i	i	nt	nt
NS(=O)(=O)c1ccc(CCNC(=O)CNC(=O)c2ccc(Oc3ccccc3)cc2)cc1	i	i	i	i	i	i
CC(C)CCN1CCN(Cc2ccc(C#CCCO)cc2)CC1CCO (stereo not drawn)	i	i	i	i	i	i
O=C(NCCc1ccc(F)cc1)Nc1ccc2c(c1)OCO2	i	i	12.6µM	i	i	i
COc1ccc(C(=O)Nc2cnc(NC(=O)c3cccs3)cc2C)cc1	i	i	7.08µM	i	?	i
CC(=O)Nc1nc(COc2ccccc2)cs1	i	i	10µM	i	?	i
Cc1ccccc1N(C)S(=O)(=O)c1nnc(NC(=O)C(C)C)s1	nt	i	nt	nt	nt	nt
COc1ccccc1NC(=O)c1ccc(COc2ccc(C)c(C)c2)o1	nt	i	nt	nt	nt	nt
NCCCN(Cc1ccc(Cl)c(Cl)c1)c1ccc(Br)cn1	nt	nt	i	nt	nt	nt
Fc1ccc(NC(=S)Nc2nccs2)cc1	i	i	3.16µM	i	?	i
CCOc1ccccc1C(=O)Nc1nnc(Cc2ccc(OC)c(OC)c2)s1	i	i	i	i	i	i
COc1cc2ccccc2nn1	i	i	i	i	i	i
CCc1ccc(NC(=O)C2CCN(S(C)(=O)=O)CC2)cc1	nt	i	i	56.3	i	i
CCCSc1nnc(Sc2nnnn2-c2ccccc2)s1	i	i	i	i	9.2µM	i
Cc1c(C(=O)N2CCN(C)CC2)oc2ccc(Br)cc12	i	i	12.6µM	i	i	i
Cc1cccn2c(=O)c3cc(C(=O)NCc4ccccc4Cl)sc3nc12	nt	i	nt	nt	nt	nt
O=C(Nc1ccc(Cl)c(Cl)c1)Nc1ccccc1O	nt	i	2.82µM	i	?	i
SMILES	TCR activator	PTHR1 agonist	BRCA1 expr up	IL-2 act	BCR signal inh	Mito fusion yeast
COc1ccc(C(=O)NC(=S)NCc2ccco2)cc1Br	i	i	i	i	i	i
O=C(Nc1ccc([N+](=O)[O-])cc1Cl)c1cc(Cl)cc(Cl)c1O	nt	nt	i	nt	nt	nt
C=CCSC1=NNC(c2ccc(C(C)(C)C)cc2)=NN1	i	i	7.1µM	i	?	i
Cc1nc2cc(Nc3nnc(-c4ccccc4)c4ccccc34)ccc2n1C	i	i	4.5µM	i	?	i
C=CCn1c2ccccc2c(=O)c2cc(C#CC[C@@H](C)O)ccc21	i	i	3.5µM	i	i	i
CC(C)c1ccc(NC(=O)COc2ccccc2)cc1	nt	i	?	i	?	i
COc1cccc(OC)c1-c1cc(CCCc2cc(-c3c(OC)cccc3OC)nc3ccccc23)c2ccccc2n1	nt	nt	i	nt	nt	nt
Cn1cnc2cc(NCc3ccc(Cl)cc3)ccc21	i	i	5.01µM	i	i	i
O=C(Cc1c(F)c(F)c(F)c(F)c1F)Nc1nc(-c2ccccc2)cs1	i	i	i	i	i	11µM
O=C1c2ccccc2NC(c2ccc(Br)o2)N1O (stereo not drawn)	i	i	11.2µM	i	?	i

Screens: PubChem, National Center for Advancing Translational Sciences (NCATS)
